Data on 25 molecules can be found in PubChem BioAssay (NCI).

Test systems include T-47D breast; MDA-MB-435 melanoma; SW-620 colon; MCF7 breast; HCT-116 colon; KM12 colon; MDA-MB-468 breast; HCC-2998 colon.
Assay in all cases: NCI-60 one-dose screen, 48 h (100 = growth as untreated, 0 = no growth, -100 = all killed)
What all share (conditions): 10 µM

The structures appear in SMILES notation. About 83,000 compounds went through this panel and 20% of them were active in at least one assay; those are over-represented in the sample as a whole.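 Plates (96-well) were seeded with cells, treated with compound at one concentration, and incubated for 48 hours before percent growth was determined.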 A number with no mark means an inactive call. Active and inactive are the calls of the source. The calls were made as follows: active = growth percent below 10; inactive = the rest.

For `O=C(Nc1ccc(Cl)c([N+](=O)[O-])c1)Nc1ccc(Cl)c([N+](=O)[O-])c1`, the growth in the test on T-47D breast was 1.86% (active); in the test with MDA-MB-435 melanoma it was 13.3%; with SW-620 colon it was 18.7%; with MCF7 breast it was -5.85% (active); in the test on HCT-116 colon, 9.36% (active); in the test with KM12 colon it was 5.87% (active). Also, the growth with MDA-MB-468 breast is -27.2% (active).
For `N#C/C(=C\c1ccc(N(c2ccccc2)c2ccccc2)cc1)C(N)=O`, the growth with T-47D breast is -26.7% (active); with MDA-MB-435 melanoma it was 92.7%; with SW-620 colon it was 45.6%; with MCF7 breast it was 6.51% (active); in the test with HCT-116 colon it was 14.9%; in the test with HCC-2998 colon, 73.7%. The values for the growth with KM12 colon and in the test on MDA-MB-468 breast were 78.6% and -91.2% (active), respectively.
As to `O=C(c1ccc(Cl)cc1)C1[C@H](c2ccc(Br)cc2)[C@@H](c2ccccc2)NC12C(=O)Nc1ccc(Cl)cc12` (stereo partly specified), the growth in the test with T-47D breast is 8.01% (active); in the test on MDA-MB-435 melanoma it was -84.9% (active); in the test on SW-620 colon it was -76.4% (active); in the test on MCF7 breast it was -39.7% (active); with HCT-116 colon, 5.1% (active); in the test on KM12 colon it was -26.6% (active). Moreover, the growth in the test with MDA-MB-468 breast is -90% (active).
In the case of `O=C(Nc1cccc(C(F)(F)F)c1)c1cncc(C#Cc2cnc3cccnn23)c1`, the growth is 13.5% with T-47D breast; 25.6% in the test with MDA-MB-435 melanoma; 34.3% in the test with SW-620 colon; 15.4% in the test on HCT-116 colon; 46.9% with HCC-2998 colon; 7.46% (active) in the test on KM12 colon. In addition, in the test on MDA-MB-468 breast, the growth was 47.8%.
`O=C(Cn1cc(CSc2nnc3oc4ccccc4n23)nn1)Nc1ccc(Br)cc1`: the growth was 70.5% with T-47D breast; 98.1% in the test on MDA-MB-435 melanoma; 108% in the test on SW-620 colon; 65.3% with MCF7 breast; 82% in the test on HCT-116 colon; 96.4% with HCC-2998 colon. For the same molecule, the growth in the test on KM12 colon was 85.7%; in the test with MDA-MB-468 breast, 80.1%.
Turning to `O=C(Nc1ccc(Cl)c(C(F)(F)F)c1)c1cncc(C#Cc2cnc3ccc(N4CCOCC4)nn23)c1`, the growth with T-47D breast is 1.27% (active); with MDA-MB-435 melanoma, 19.3%; in the test on SW-620 colon, 19.4%; in the test on MCF7 breast, -13.3% (active); with HCT-116 colon, -26.7% (active); in the test with HCC-2998 colon, -13.3% (active). Moreover, the growth in the test with KM12 colon was -21.5% (active).
With `O=C(NCCCCC(c1ccc(F)cc1)c1ccc(F)cc1)NCCCc1cccnc1`, the growth with T-47D breast is 5.2% (active); in the test on MDA-MB-435 melanoma, 11.9%; in the test with SW-620 colon it was 17.3%; in the test on MCF7 breast, 13.2%; in the test with HCT-116 colon, 3.26% (active); in the test with HCC-2998 colon, 29.2%. The growth with KM12 colon is 18%; with MDA-MB-468 breast, -3.04% (active).
Consider `O=C(Nc1ccccc1)Nc1nc2ccccc2s1`, for which the growth is 25.5% with T-47D breast; 97.2% in the test with MDA-MB-435 melanoma; 111% with SW-620 colon; 21.4% in the test on MCF7 breast; 85.9% in the test with HCT-116 colon; 85% with HCC-2998 colon. In addition, the growth is 90.1% in the test with KM12 colon and -1.66% (active) in the test with MDA-MB-468 breast.
Consider `Cc1noc2c(Cc3ccc([N+](=O)[O-])cc3)nn(CC(=O)N/N=C/c3ccc(Cl)cc3)c(=O)c12`, for which the growth in the test with T-47D breast is 43.8%; in the test with MDA-MB-435 melanoma, 76.3%; in the test on SW-620 colon it was 68.2%; with MCF7 breast it was 52.5%; with HCT-116 colon, 21.7%; in the test with HCC-2998 colon, 70.7%. Also, the growth in the test with KM12 colon is 69.7%.
Take `CC1(C)CC[C@]2(C(=O)N3CCOCC3)CC[C@]3(C)C(=CC[C@@H]4[C@@]5(C)CC[C@H](NCO)C(C)(C)[C@@H]5CC[C@]43C)[C@H]2C1`: the growth with T-47D breast was -72.4% (active); in the test with MDA-MB-435 melanoma, -96.4% (active); in the test on SW-620 colon, -88.8% (active); with MCF7 breast, -80.3% (active); in the test with HCT-116 colon it was -88.9% (active); in the test with HCC-2998 colon, -78.1% (active). Also, the growth with KM12 colon is -90.5% (active); in the test on MDA-MB-468 breast, -97% (active).
Take `Cc1ccc(C(=O)N/C(=C2/OCCN2C)[P+](c2ccccc2)(c2ccccc2)c2ccccc2)cc1`: the growth was 55.3% in the test on T-47D breast; 54.4% in the test with MDA-MB-435 melanoma; 84.1% in the test on SW-620 colon; 56.4% in the test with MCF7 breast; 57.9% in the test on HCT-116 colon; 75.1% with HCC-2998 colon. The growth was 55.4% with KM12 colon and -13.3% (active) in the test with MDA-MB-468 breast.
For `O=C(Cc1ccc2c(c1)CN(C1CCC(=O)NC1=O)C2=O)NCc1cccc2ccccc12` (stereo unspecified), the growth is -4.86% (active) with T-47D breast; -15.1% (active) in the test on MDA-MB-435 melanoma; 5.07% (active) with SW-620 colon; 1.22% (active) in the test on MCF7 breast; 9.59% (active) in the test with HCT-116 colon; -48.6% (active) in the test on HCC-2998 colon. Moreover, the growth in the test with KM12 colon is -7.26% (active).
Regarding `Cc1cccc(NC(=O)CSc2nc3ccc(F)cc3c(=O)n2-c2ccc(Cl)cc2)c1C`, the growth is 91.5% in the test with T-47D breast; 83.4% with MDA-MB-435 melanoma; 80.1% with SW-620 colon; 69.5% in the test with MCF7 breast; 44.8% in the test with HCT-116 colon; 94.5% in the test on HCC-2998 colon. Besides, the growth in the test with KM12 colon was 88.8%; in the test on MDA-MB-468 breast, 80.7%.
On to `Clc1cccc(N/N=C/c2c[nH]c3ccccc23)n1`, for which the growth was 27.4% in the test on T-47D breast; 19.8% in the test with MDA-MB-435 melanoma; 52.1% with SW-620 colon; 11.2% with MCF7 breast; 23.4% in the test on HCT-116 colon; 30.2% with HCC-2998 colon. For the same molecule, the growth in the test on KM12 colon was 9.99% (active); with MDA-MB-468 breast it was -10.1% (active).
In the case of `O=C(NO)c1ccc(Cn2ccc3c(Nc4ccccc4)ncnc32)cc1`, the growth with T-47D breast is -8.19% (active); with MDA-MB-435 melanoma, 9.97% (active); with SW-620 colon it was -61.8% (active); with MCF7 breast it was 14%; in the test with HCT-116 colon it was -9.89% (active); in the test on HCC-2998 colon it was -30.1% (active). The growth with KM12 colon was 12.1%; in the test on MDA-MB-468 breast it was -5.25% (active).
As for `N#Cc1c(-c2ccc(F)cc2)nc(SCc2ccc([N+](=O)[O-])cc2)nc1N1CCOCC1`, the growth with T-47D breast was 55.5%; in the test on MDA-MB-435 melanoma it was 84%; in the test on SW-620 colon it was 80.5%; with HCT-116 colon it was 64.4%; in the test with HCC-2998 colon, 90.7%; in the test on KM12 colon, 84.9%. In the test on MDA-MB-468 breast, the growth is 50.6%.
Turning to `O=C(Nc1ccc(I)cc1F)c1cc(-c2ccc(F)cc2F)ccc1O`, the growth was -22.7% (active) in the test on T-47D breast; 0.752% (active) in the test on MDA-MB-435 melanoma; 10.1% in the test on SW-620 colon; -12.8% (active) with MCF7 breast; 17.2% in the test with HCT-116 colon; 5.11% (active) in the test on HCC-2998 colon. Further, the growth in the test with KM12 colon was 6.39% (active); in the test on MDA-MB-468 breast, -26.8% (active).
`Cc1ccc(-c2nc(Nc3ccc(S(N)(=O)=O)cc3)c3ccccc3n2)cc1`: the growth with T-47D breast was 40.5%; in the test with MDA-MB-435 melanoma, 57%; in the test on SW-620 colon it was 32.2%; with MCF7 breast, 26.7%; in the test with HCT-116 colon, 34.7%; in the test with HCC-2998 colon, -9.82% (active). In addition, the growth in the test with KM12 colon was 0.051% (active); with MDA-MB-468 breast it was 44.2%.
With `Cc1ccc(C(C)C)cc1NC(=O)c1ccccc1O`, the growth in the test with T-47D breast is 22%; in the test on MDA-MB-435 melanoma, 44.7%; in the test with SW-620 colon, 62.8%; in the test on HCT-116 colon, 34.6%; with HCC-2998 colon it was 47.5%; with KM12 colon, 48.5%. Besides, the growth with MDA-MB-468 breast was 40%.
For `O=C(CSc1nnc(-c2ccc3nc(-c4ccc(Cl)cc4)[nH]c3c2)o1)Nc1ccc(Br)cc1`, the growth is 53.7% with T-47D breast; -88% (active) in the test with MDA-MB-435 melanoma; -20.9% (active) in the test with SW-620 colon; -25% (active) in the test on MCF7 breast; -61.9% (active) in the test with HCT-116 colon; 28.9% in the test with HCC-2998 colon. For the same molecule, the growth in the test with KM12 colon was 15.6%; in the test with MDA-MB-468 breast it was -4% (active).
Regarding `O=C(CNc1nc(-c2ccccc2)cs1)Nc1ccc(Br)cc1`, the growth with T-47D breast was -51.4% (active); with MDA-MB-435 melanoma, -1.09% (active); in the test with SW-620 colon it was -64.6% (active); in the test on HCT-116 colon, -44.9% (active); with HCC-2998 colon, -98.1% (active); in the test with KM12 colon, -68.3% (active). Also, the growth in the test with MDA-MB-468 breast was -84.1% (active).
`COc1ccc2c3nc4cc(C)c(C)cc4nc3n(CCN(C)C)c2c1`: the growth with T-47D breast was -12.2% (active); in the test on MDA-MB-435 melanoma, -76.1% (active); with SW-620 colon it was -51.6% (active); with MCF7 breast it was -16.6% (active); in the test on HCT-116 colon, -61.1% (active); in the test with HCC-2998 colon, -56.1% (active). Moreover, the results for the growth in the test with KM12 colon and in the test with MDA-MB-468 breast were -18% (active) and -10.9% (active), respectively.
Turning to `C=C[C@H]1[C@H](O[C@@H]2OC(CO)[C@@H](O)[C@H](O)C2OC(=O)c2c(O)cc(O)cc2-c2cccc(O)c2)OC=C2C(=O)OCC[C@H]21` (stereo partly specified), the growth was 99.3% with T-47D breast; 102% in the test on MDA-MB-435 melanoma; 105% in the test with SW-620 colon; 93.5% in the test with MCF7 breast; 94.4% in the test on HCT-116 colon; 106% in the test on HCC-2998 colon. Further, the growth with KM12 colon was 103%; with MDA-MB-468 breast, 96.5%.
As for `O=C1NC(=NC23CC4CC(CC(C4)C2)C3)N/C1=C\c1ccc2ncoc2c1`, the growth with T-47D breast is -0.573% (active); in the test on MDA-MB-435 melanoma, 16.8%; with SW-620 colon, 9.67% (active); in the test on MCF7 breast, 1.42% (active); with HCT-116 colon it was 27.6%; in the test with HCC-2998 colon it was -5.81% (active). Further, the results for the growth in the test with KM12 colon and in the test with MDA-MB-468 breast were 4.28% (active) and -60% (active), respectively.
Take `N[C@@H](CSSC[C@H](N)C(=O)Nc1ccc(OCC2CCCC2)cc1)C(=O)Nc1ccc(OCC2CCCC2)cc1`: the growth in the test on T-47D breast was -68.9% (active); with MDA-MB-435 melanoma it was -100% (active); in the test with SW-620 colon it was -84% (active); in the test with MCF7 breast it was -73% (active); in the test with HCT-116 colon, -35.9% (active); in the test with HCC-2998 colon, -96.5% (active). Besides, the growth was -80.6% (active) with KM12 colon and -93.4% (active) with MDA-MB-468 breast.
